A short description of test [1]: qHTS RealTime-Glo MT Cell Viability Assay in HEK293 cells - 0 hour (AID 1224880). Note: top concentration of the series differs between compounds; nearly all actives have a fitted effect of over 45% in size. An outline of the steps:
(§1)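 Luminescence readout at each listed time point; HEK293, 600 cells/well, RealTime-Glo MT reagent added with cells; compounds pinned (23 nL in DMSO) after 5 h at 37 C; continuous culture at 37 C.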

A short description of test [2]: A CellTox Green Cytotoxicity Assay to monitor cytotoxicity in HEK293 cells - 32 hour (AID 1224881). Note: nearly all actives have a fitted effect of over 40% in size. An outline of the steps:
(§2)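 Read-out: fluorescence of a cell-impermeant cyanine dye staining DNA of dead cells, proportional to cytotoxicity. HEK293, 600 cells/well with reagent, compound (23 nL DMSO) added after 5 h; reads at 0, 8, 16, 24, 32, 40 h.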

The nature of test [3]: A CellTox Green Cytotoxicity Assay to monitor cytotoxicity in HepG2 cells - 0 hour (AID 1224882). Note: nearly all actives have a fitted effect of over 35% in size. An outline of the steps: (§3)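 HepG2, 600 cells/well premixed w/ CellTox Green; 5 h settle, 37 C/5% CO2; pintool cpd add (DMSO); 37 C, 40 h; fluorescence read at 0, 8, 16, 24, 32, 40 h.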
Test [4] can be described thus: A CellTox Green Cytotoxicity Assay to monitor cytotoxicity in HepG2 cells - 32 hour (AID 1224883). Note: nearly all actives have a fitted effect of over 50% in size. An outline of the steps:
as §3

Test [5] in a line: A CellTox Green Cytotoxicity Assay to monitor cytotoxicity in HEK293 cells - 8 hour (AID 1224884). Note: nearly all actives have a fitted effect of over 35% in size. The essentials:
as §2

A short description of test [6]: qHTS RealTime-Glo MT Cell Viability Assay in HepG2 cells - 16 hour (AID 1224885). Note: nearly all actives have a fitted effect of over 50% in size. The essentials:
(§4)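 Cell number in HepG2 cultures estimated from NanoLuc luminescence generated by metabolic reduction of a prosubstrate by living cells. The homogeneous, nonlytic format allowed repeated reads at 0, 8, 16, 24, 32 and 40 h of compound exposure.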

The nature of test [7]: qHTS RealTime-Glo MT Cell Viability Assay in HEK293 cells - 24 hour (AID 1224886). Note: top concentration of the series differs between compounds; nearly all actives have a fitted effect of over 50% in size. An outline of the steps: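 Homogeneous bioluminescent viability format in HEK293 cells (600 cells/well). Following 5 h at 37 C/5% CO2, 23 nL compound was pintooled; the signal was measured repeatedly during 40 h incubation.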
(In qHTS, concentration-response curves come from the screen itself.)

A short description of test [8]: qHTS RealTime-Glo MT Cell Viability Assay in HEK293 cells - 8 hour (AID 1224887). Note: top concentration of the series differs between compounds; nearly all actives have a fitted effect of over 50% in size. An outline of the steps: as §1
Test [9] can be described thus: A CellTox Green Cytotoxicity Assay to monitor cytotoxicity in HEK293 cells - 16 hour (AID 1224888). Note: nearly all actives have a fitted effect of over 35% in size. The essentials: as §2
The nature of test [10]: qHTS RealTime-Glo MT Cell Viability Assay in HepG2 cells - 0 hour (AID 1224889). Note: nearly all actives have a fitted effect of over 50% in size. An outline of the steps:
as §4

Test [11] can be described thus: A CellTox Green Cytotoxicity Assay to monitor cytotoxicity in HepG2 cells - 8 hour (AID 1224890). Note: nearly all actives have a fitted effect of over 45% in size. The essentials:
as §3

Test [12] is described as follows: qHTS assay to identify small molecule antagonists of the estrogen receptor alpha (ER-alpha) signaling pathway using the BG1 cell line in the presence of 0.1 nM 17-beta-estradiol - cell viability counter screen (AID 1259241). Note: nearly all actives have a fitted effect of over 40% in size. The essentials: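 Live-cell protease activity (CellTiter-Fluor fluorescence, 30 min) was read in the same wells after VM7Luc4E2 cells had been exposed to compounds with 0.1 nM 17beta-estradiol for 22 hr at 37C.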

Test [13] can be described thus: qHTS assay to identify small molecule antagonists of the androgen receptor (AR) signaling pathway using the MDA cell line in the presence of 0.5 nM R1881 - cell viability counter screen (AID 1259242). Note: nearly all actives have a fitted effect of over 45% in size. The essentials:
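Live-cell protease fluorescence, CellTiter-Fluor, 30 min at 37C. Cells: MDA-kb2, 3,000/well, preincubated 5 hr. Compounds plus 0.5 nM R1881 final, 16 hr, 37C, 0% CO2.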

The target in test [14] is Estrogen receptor (Homo sapiens) (UniProt P03372). The test is described as follows: qHTS assay to identify small molecule antagonists of the estrogen receptor alpha (ER-alpha) signaling pathway using the BG1 cell line in the presence of 0.1 nM 17-beta-estradiol (AID 1259244). Note: nearly all actives have a fitted effect of over 50% in size. The essentials: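 Luminescence after ONE-Glo (30 min, room temperature) measured ERE-luciferase activity in VM7Luc4E2 cells treated 22 h with compound and 0.1 nM final 17beta-estradiol as stimulator.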

Test [15] can be described thus: qHTS assay to identify small molecule HDAC inhibitors (AID 1259364). Note: potency is the fitted concentration of half-maximal effect.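 Note: wild-type HCT-116 cells with endogenous class I/II HDAC activity; nearly all actives have a fitted effect of over 45% in size.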 An outline of the steps: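 HCT-116 (wild type), 1,500 cells/well, overnight; compound 2 hr 37C 5% CO2; HDAC-Glo I/II reagent 30 min RT; luminescence readout.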
The nature of test [16]: qHTS assay to identify small molecule HDAC inhibitors - cell viability counter screen (AID 1259365). An outline of the steps: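 HCT-116 (wild type), 1,500 cells/well, overnight 37C/5% CO2; compound in DMSO 2hr; CellTiter-Glo 30min RT; luminescence read.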
Test [17] in a line: qHTS assay to identify small molecule agonists of the sonic hedgehog signaling (Shh) pathway - cell viability counter screen (AID 1259366). Note: nearly all actives have a fitted effect of over 50% in size. An outline of the steps:
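CellTiter-Fluor fluorescence read-out, 1 hr at 37C, added after 23hr compound exposure. Cells: 3T3 Gli1-Luc, an NIH/3T3 clone with stably integrated Gli1-Luc reporter, plated 4hr before compound.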

Test [18] can be described thus: qHTS assay to identify small molecule antagonists of the sonic hedgehog signaling (Shh) pathway - cell viability counter screen (AID 1259367). Note: nearly all actives have a fitted effect of over 55% in size. The essentials:
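Cytotoxicity was assessed in parallel with Shh reporter activity by measuring live-cell protease fluorescence (CellTiter-Fluor) in NIH/3T3 cells stably carrying Gli1-Luc, treated with compound under conditioned medium stimulation for 23 hr plus 1 hr reagent incubation.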

The nature of test [19]: qHTS assay to identify small molecule phospholipidosis (PLD) inducers (AID 1259344; active = well fitted curve in the direction sought with a large enough effect; an effect the other way counts as inactive or inconclusive). The essentials:
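Cells (HepG2, 900 per well) attach for 4 h, receive LipidTOX Red and compound together, incubate 24 h at 37 C, are fixed 30 min with paraformaldehyde/Hoechst, then imaged at one site per well.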

Test [20] concerns the target Androgen receptor (Homo sapiens) (UniProt P10275). The test is described as follows: qHTS assay to identify small molecule antagonists of the androgen receptor (AR) signaling pathway using the MDA cell line in the presence of 0.5 nM R1881 (AID 1259243). Note: nearly all actives have a fitted effect of over 50% in size. An outline of the steps: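 MDA-kb2, MMTV-luc (AR/GR elements); 3,000 cells/well; cpd + 0.5 nM R1881 final; 16 hr 37C, 0% CO2; ONE-Glo 30 min RT; luminescence.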

A number with no mark means an inactive call. Results filed as inconclusive are left out. The source made the active and inactive calls. Unless noted, calls come from the whole dose curve; as a rule, active = well fitted curve in the direction sought with a large enough effect in the repeat runs; inconclusive = weak or mixed curves; inactive = no such curve, though single readings can be large; an effect the other way counts as inactive or inconclusive.

Sequence of Estrogen receptor (Homo sapiens) (P03372 whole entry, looked up): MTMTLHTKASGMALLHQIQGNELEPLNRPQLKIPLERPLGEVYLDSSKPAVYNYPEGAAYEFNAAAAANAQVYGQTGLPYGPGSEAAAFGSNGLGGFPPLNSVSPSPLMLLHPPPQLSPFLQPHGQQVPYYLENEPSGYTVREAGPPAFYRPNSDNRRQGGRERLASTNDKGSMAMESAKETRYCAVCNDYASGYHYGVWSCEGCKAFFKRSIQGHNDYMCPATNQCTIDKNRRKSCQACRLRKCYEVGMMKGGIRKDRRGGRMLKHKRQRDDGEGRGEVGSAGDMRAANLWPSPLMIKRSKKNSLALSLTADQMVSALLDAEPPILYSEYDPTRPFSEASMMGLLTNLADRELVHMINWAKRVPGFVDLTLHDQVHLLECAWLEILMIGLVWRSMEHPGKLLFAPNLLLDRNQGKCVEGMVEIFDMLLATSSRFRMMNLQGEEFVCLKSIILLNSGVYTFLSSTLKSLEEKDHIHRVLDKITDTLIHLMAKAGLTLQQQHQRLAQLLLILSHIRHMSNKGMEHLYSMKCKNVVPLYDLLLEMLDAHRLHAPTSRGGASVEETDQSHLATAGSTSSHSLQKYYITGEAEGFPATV
Sequence of Androgen receptor (Homo sapiens) (P10275 whole entry, looked up): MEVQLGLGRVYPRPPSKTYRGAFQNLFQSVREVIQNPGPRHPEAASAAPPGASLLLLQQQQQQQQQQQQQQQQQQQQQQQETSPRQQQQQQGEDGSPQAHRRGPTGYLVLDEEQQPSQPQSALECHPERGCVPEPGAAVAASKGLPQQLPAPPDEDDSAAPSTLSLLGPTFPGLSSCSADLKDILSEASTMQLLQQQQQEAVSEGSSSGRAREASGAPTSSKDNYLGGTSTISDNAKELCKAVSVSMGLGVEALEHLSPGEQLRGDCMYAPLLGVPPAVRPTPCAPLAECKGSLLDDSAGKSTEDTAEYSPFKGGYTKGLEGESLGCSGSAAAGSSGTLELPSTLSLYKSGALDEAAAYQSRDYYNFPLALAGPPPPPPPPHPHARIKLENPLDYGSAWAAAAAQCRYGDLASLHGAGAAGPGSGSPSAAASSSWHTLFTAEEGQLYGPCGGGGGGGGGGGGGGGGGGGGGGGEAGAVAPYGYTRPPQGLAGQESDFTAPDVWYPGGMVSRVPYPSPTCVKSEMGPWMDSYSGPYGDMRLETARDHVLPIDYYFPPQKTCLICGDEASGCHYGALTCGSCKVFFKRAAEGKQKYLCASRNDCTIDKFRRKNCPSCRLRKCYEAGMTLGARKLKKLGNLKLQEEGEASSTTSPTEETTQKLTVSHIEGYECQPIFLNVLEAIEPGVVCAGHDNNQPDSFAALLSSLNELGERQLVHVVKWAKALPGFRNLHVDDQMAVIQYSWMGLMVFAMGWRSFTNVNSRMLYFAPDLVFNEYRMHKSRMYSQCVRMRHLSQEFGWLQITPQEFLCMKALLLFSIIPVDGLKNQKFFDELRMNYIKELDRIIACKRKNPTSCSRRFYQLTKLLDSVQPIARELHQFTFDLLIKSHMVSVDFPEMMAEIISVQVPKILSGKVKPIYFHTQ

Turning to `C=C(C)C(=O)OCCC(C)OC(=O)C(=C)C` (centres undefined), the compound was called inactive in [1], in test [6], in test [12], in [13], in test [14] and in test [16]. Further, the compound was classed as inactive in [18]. Further, the Potency entry in test [2], in [3], in test [4], in test [5], in [7] and in test [8] was “inactive” throughout. The Potency result in test [9], in test [10], in test [11], in test [15] and in [17] was “inactive” throughout.
As to `Nc1nc2c(ncn2CCC(CO)CO)c(=O)[nH]1`, the outcome in test [1], in test [6], in [12], in [13], in test [14] and in test [16] was inactive. In [18], the call was inactive. The Potency entry in test [2], in test [3], in test [4], in test [5], in test [7] and in test [8] was “inactive” throughout. The Potency entry in [9], in test [10], in test [11], in test [19], in test [15] and in test [17] was “inactive” throughout.
As to `COCc1ccc(COC)cc1`, the compound was called inactive in test [1], in test [6], in test [12], in [13], in test [14] and in test [16]. Besides, the call in test [18] was inactive. Besides, the Potency result in [2], in [3], in [4], in [5], in [7] and in [8] was “inactive” each time. For the same compound, the Potency entry in test [9], in test [10], in test [11], in [15] and in test [17] was “inactive” throughout.
Consider `O=C(O)/C=C/c1ccc(/C=C/C(=O)O)cc1`, for which the call in test [1], in test [6], in test [12], in [13] and in [16] was inactive. Also, the Potency result in [2], in test [3], in test [4], in [5], in test [7] and in test [8] was “inactive” each time. Moreover, the Potency result in [9], in [10], in test [11], in test [20] and in test [17] was “inactive” in each case. In test [15], the Potency was 1.34 µM (active).
On to `CN(C)CCn1nnnc1SCC1=C(C(=O)O)N2C(=O)[C@@H](NC(=O)Cc3csc(N)n3)[C@H]2SC1`, for which the call in test [1], in [6], in [12], in test [13], in test [16] and in test [18] was inactive. In addition, the Potency entry in [2], in test [3], in test [4], in test [5], in [7] and in test [8] was “inactive” in each case. Moreover, the Potency result in test [9], in test [10], in [11], in test [20], in test [19] and in [15] was “inactive” each time. Further, in test [17], the Potency result is “inactive”.
As to `CC(C)CCCCCCN`, the result in [1], in test [6], in test [12], in test [13], in test [14] and in test [16] was inactive. Further, the result in test [18] was inactive. Moreover, the Potency entry in [2], in test [3], in test [4], in test [5], in [7] and in [8] was “inactive” in each case. The Potency entry in test [9], in test [10], in [11], in [20], in [15] and in test [17] was “inactive” in each case.
As for `C1COCCO1`, the compound was classed as inactive in [1], in test [6], in [12], in test [13], in test [14] and in test [16]. Moreover, the call in [18] was inactive. Moreover, the Potency entry in test [2], in test [3], in [4], in [5], in [7] and in test [8] was “inactive” each time. Moreover, the Potency entry in test [9], in test [10], in [11], in test [20], in test [15] and in [17] was “inactive” in each case.

These data come from PubChem BioAssay (Tox21).
